Results: PubChem BioAssay AID493220 (National Center for Advancing Translational Sciences (NCATS), 2011)
Results filed as inconclusive are left out. Activity calls are given as the source filed them. Calls come from the whole dose curve.

Molecular target: Polyunsaturated fatty acid lipoxygenase ALOX15 (Homo sapiens) (UniProt P16050)
Assay: Inhibitors of 12-hLO (12-human lipoxygenase): 15hLO-1 Cuvette-Based Inhibition Counterscreen Assay for 12hLO Followup Compounds
Conditions: purified 15hLO-1, UV 234 nm product formation
Protocol: Human lipoxygenase 15hLO-1 is a member of the closely related lipoxygenase family of enzymes which catalyze the site-specific oxidation of arachidonic acid to various hormone precursor molecules and as such is a candidate for drug development in a variety of disease areas, such as cancer and inflammation. The enzyme activity of 15hLO-1 was determined by a direct measurement of product formation by monitoring the absorbance at 234 nm in a 2 mL cuvette. IC50 values of inhibitors were obtained by measuring the enzymatic rate at a variety of concentrations (Carroll et al, Segraves et al). A purified preparation of human 15hLO-1 was supplied by Professor Ted Holman, University of California, Santa Cruz. This assay was run against 12hLO followup compounds with the goal of identifying selective 12hLO inhibitors. Assay Provider: Holman, T.R., University of California, Santa Cruz Screening Center PI: Austin, Christopher P. Screening Center: NIH Chemical Genomics Center
For control experiments, 2 mL of substrate buffer (10 uM arachidonic acid / 25 mM HEPES / 0.01% (v/v) Triton X-100, pH 8.0) was aliquoted in a cuvette with a magnetic stir bar. After equilibrium was ensured, an aliquot of inhibitor solvent was added (DMSO), and equilibrium was once again assured. The reaction was started by adding enzyme to the cuvette and the reaction was followed until completed. The inhibition experiments were performed as above, except the actual inhibitory compound was added instead of vehicle. To achieve an IC50, typically 5 concentrations of the inhibitor were studied. If the inhibitor concentration was constant, then five different reaction volumes were used. Step \ Parameter \ Value \ Description 1; UV-Vis; 234 nm; Equilibration 2; Reagent; 2 mL; Substrate buffer 3; UV-Vis; 234 nm; Equilibration 4; Reagent; varies; Compound 5; UV-Vis; 234 nm; Equilibration 6; Reagent; 50-200 nM; Enzyme 12-hLO 7; UV-Vis; 234 nm; Enzymatic reaction Step \ Notes 1; Blank cuvette to air. 2; 10 uM AA, 25 mM HEPES, 0.01% Triton X-100, pH 8. 3; No change in absorbance ensured. 4; Compound vehicle or compound in various concentrations depending on potency. 5; No change in absorbance ensured. 6; Enzyme concentration to achieve reaction rate between 0.02 and 0.04 AU/s. 7; Enzymatic reaction visualized until completion.

Sequence of Polyunsaturated fatty acid lipoxygenase ALOX15 (Homo sapiens) (P16050 whole entry, looked up): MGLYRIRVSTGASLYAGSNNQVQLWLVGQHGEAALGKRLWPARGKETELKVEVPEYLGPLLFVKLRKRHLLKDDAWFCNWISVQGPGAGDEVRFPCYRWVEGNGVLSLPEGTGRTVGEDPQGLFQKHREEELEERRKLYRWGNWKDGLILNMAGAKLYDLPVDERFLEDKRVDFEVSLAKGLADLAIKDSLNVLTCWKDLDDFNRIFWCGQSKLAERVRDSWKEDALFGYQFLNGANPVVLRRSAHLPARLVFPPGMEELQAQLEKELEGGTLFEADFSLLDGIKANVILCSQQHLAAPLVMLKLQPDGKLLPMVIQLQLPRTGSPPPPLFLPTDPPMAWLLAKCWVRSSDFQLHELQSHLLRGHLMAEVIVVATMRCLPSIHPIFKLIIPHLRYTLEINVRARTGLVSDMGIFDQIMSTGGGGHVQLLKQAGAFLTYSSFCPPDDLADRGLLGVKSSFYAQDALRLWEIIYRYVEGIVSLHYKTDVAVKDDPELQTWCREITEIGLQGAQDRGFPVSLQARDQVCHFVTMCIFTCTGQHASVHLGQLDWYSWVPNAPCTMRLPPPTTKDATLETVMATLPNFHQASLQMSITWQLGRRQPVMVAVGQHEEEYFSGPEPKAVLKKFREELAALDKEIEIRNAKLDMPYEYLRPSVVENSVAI

SMILES	Potency	outcome
COc1ccc(NC2=NCC(Cc3ccc(Br)cc3)S2)cc1 (stereo not given)	8.89 µM (active)	
Oc1ccc(-c2nc(-c3ccc(O)c(O)c3)cs2)cc1	0.61 µM (active)	
COc1ccc(-c2[nH]ncc2-c2ccc(Cl)cc2)c(O)c1	6.81 µM (active)	
CSCCC(NC(=O)c1ccc(Cl)cc1)C(=O)OCC(=O)Nc1ccc(C#N)cc1 (stereo not given)	46.2 µM (active)	
COc1ccc(C(Nc2ccccn2)c2c(NC(=O)c3ccco3)sc(C)c2C)cc1 (stereo not given)	62.7 µM (active)	
COc1ccc2nc(NC(=O)c3cccc(OCc4c(C)noc4C)c3)sc2c1	33.6 µM (active)	
Cc1[nH]nc(-c2ccc(O)cc2O)c1Oc1ccccc1	15.6 µM (active)	
COc1ccc(-c2n[nH]c(C(F)(F)F)c2-c2cc3ccccc3o2)c(O)c1	6.5 µM (active)	
CC(Oc1ccc(Cl)cc1Cl)C(=O)NC1=NN(c2ccccc2)C(=O)C1 (stereo not given)	65 µM (active)	
Cc1ccc(NC(=O)Nc2cccs2)c(Cl)c1	58.8 µM (active)	
N#CC1=C(N)Oc2n[nH]c(-c3cccs3)c2C1C1CCCCC1 (stereo not given)	9.33 µM (active)	
Cc1cc(Cl)cc(Cl)c1OCC(=O)NCc1ccco1	88.6 µM (active)	
CCOC(=O)Cc1cc(=O)n(-c2nc3ccccc3s2)[nH]1		inactive
Oc1ccccc1-c1cc(-c2ccc3c(c2)OCCO3)n[nH]1	2.55 µM (active)	
COc1ccc(-c2n[nH]c(C)c2-c2ccc(Cl)cc2)c(O)c1	3.51 µM (active)	
Cc1ccc(C(=O)Nc2nnc(-c3ccco3)o2)cc1C		inactive
O=S(=O)(Nc1ccc(O)c(Sc2nc3ccccc3s2)c1)c1ccc(Cl)cc1	12.6 µM (active)	
CCc1ccc(S(=O)(=O)/N=C2/C=C(Sc3ncn[nH]3)C(=O)c3ccccc32)cc1	9.52 µM (active)	
CCOC(=O)CNC(c1ccccc1)c1cc(Br)ccc1NC(=O)CCN1CCOCC1 (stereo not given)		inactive
CCCOC(=O)c1ccc(Oc2c(-c3ccc(O)cc3O)n[nH]c2C)cc1	6.81 µM (active)	

SMILES	Potency	outcome
c1ccc(-c2nc(NCc3cccnc3)c3oc4ccccc4c3n2)cc1	31 µM (active)	
O=C(CSc1n[nH]c(-c2ccccc2)n1)c1ccc(O)c(O)c1	5.77 µM (active)	
COc1ccc(/C=C/c2nc(-c3ccccc3O)n[nH]2)cc1	11.2 µM (active)	
O=C(Nc1nnc(-c2ccccn2)o1)c1ccc(Br)cc1		inactive
Oc1ccc(CN2CCCc3ccccc32)c2cccnc12	81.3 µM (active)	
CCc1cc(-c2[nH]ncc2-c2ccc3c(c2)OCO3)c(O)cc1O	4.01 µM (active)	
CCOc1ccc(-c2[nH]ncc2Oc2cccc(OC)c2)c(O)c1	2.96 µM (active)	
Cc1ccc(S(=O)(=O)Nc2nc(C)c(NC(=O)Nc3ccc(Cl)cc3Cl)s2)cc1		inactive
CSc1ccc(S(=O)(=O)Nc2ccc(S(=O)(=O)Nc3ccc(C)cc3)cc2)cc1	45 µM (active)	
Oc1ccc(C2=Nn3c(nnc3-c3ccco3)SC2)cc1O	39.1 µM (active)	
Oc1ccc(-c2csc(-c3ccccc3)n2)cc1O	0.67 µM (active)	
Oc1ccccc1-c1cc(-c2cccc(F)c2)n[nH]1	4.81 µM (active)	
COc1ccc(Cc2nc(C(=O)Nc3ccc(OC)cc3)cs2)cc1	8.84 µM (active)	
CCCOC(=O)c1ccc(Oc2cn[nH]c2-c2ccc(OC)cc2O)cc1	13.1 µM (active)	
Cc1ccc(C(=O)/C=C/c2c[nH]c3ccccc23)cc1	20.6 µM (active)	
COc1cccc(-c2cnc(NCc3cc(Cl)ccc3O)n2C)c1	32.9 µM (active)	
O=C(Nc1nnc(C2=COCCO2)o1)c1ccc(Cl)cc1		inactive
O=C(Nc1nnc(-c2ccc(Cl)cc2)o1)c1ccccc1Br		inactive
CCc1cc(-c2n[nH]c(C)c2Oc2ccc(C(C)C)cc2)c(O)cc1O	3.87 µM (active)	
Cc1ccc(S(=O)(=O)Nc2ccc(NC(=O)Nc3cccc(C(F)(F)F)c3)cc2)cc1	31.5 µM (active)	
